Whole data set: some 33,000 sequences, median “normalized occupancy” near 0.075, cut for the highest 2% near 0.095. The list comes from a sample in which the highest values are over-represented; it also holds similar and randomly drawn sequences.
molecular target: MaxL homodimer (Homo sapiens, UniProt P61244 1-160); experiment: universal protein-binding microarray (PBM); PBS-based mixture, 10 nM His-tagged protein dimer, 2% milk, 200 ng/uL BSA, 50 ng/uL salmon testes DNA, 0.02% TX-100; detection with Alexa 488 anti-His antibody;; high values mean tight binding; conditions: protein: recombinant; tags: C-terminal His-tag (pET21a); chain copies: 2; dsDNA, one strand shown
Sequence (P61244 whole entry): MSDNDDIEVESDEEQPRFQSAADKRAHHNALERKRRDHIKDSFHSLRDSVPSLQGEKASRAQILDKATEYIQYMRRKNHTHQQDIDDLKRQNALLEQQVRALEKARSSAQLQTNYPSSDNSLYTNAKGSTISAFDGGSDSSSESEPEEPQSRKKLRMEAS
Summary of the method: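 A His-tagged protein dimer at 10 nM was incubated on Agilent 4 x 44 K arrays of the 'all 10-mer' universal design, then labelled with 10 ng/μL fluorophore-conjugated anti-His antibody and scanned on a GenePix 4400A. A fluorescence intensity was assigned to each 8-mer. Binding occupancy is each such intensity normalised to that of the highest-ranked one.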

Sequence | binding signal [normalized occupancy]
CGGCGTGA | 0.0839
AAGCAGTA | 0.0725
ACCGTAAC | 0.0752
ACGTGAAT | 0.0824
ACCCGCTG | 0.0761
AAGAGGCA | 0.0761
ATGCTATA | 0.0889
TCGTGGAA | 0.0835
CTATGGGA | 0.0764
CAGCACGA | 0.0909
TATGAATA | 0.0823
CACCACGA | 0.082
AACGTGCC | 0.096
CGCCATCC | 0.077
CTCGTGGA | 0.103
AACATGTG | 0.184
ACCACGAA | 0.0771
CCCATGAG | 0.0921
GGGGAACA | 0.081
AACGCGAG | 0.0764
ATGCGCGA | 0.0781
GCATGCAC | 0.11
ACGTGTAG | 0.103
ATGAGGGC | 0.0956
GATGCTCA | 0.0734
AACGCTGC | 0.0786

Sequence | binding signal [normalized occupancy]
GAGTGTAC | 0.0756
ACTAAGTC | 0.0734
GGTAACCA | 0.0775
ACGCGTGA | 0.114
TAACCACA | 0.0809
ACATGATC | 0.101
CAGGTGCC | 0.0785
ACCATGAC | 0.0839
CACACGTG | 0.553
AACCTTGT | 0.0729
GTCATGCA | 0.0869
ACCATGGC | 0.0734
AGGCGTGA | 0.0829
GTGTGAGA | 0.0806
CCGTACGC | 0.072
AAGCGTAT | 0.0722
CCCAGTTA | 0.0735
AAATGGTA | 0.0806
ACACGCCG | 0.1
TAACGTGA | 0.0935
AACATGAA | 0.0878
CCATGGTA | 0.0851
GACACCCA | 0.0749
ACACGCGT | 0.13
AGGAATTG | 0.0797
CTCAAATA | 0.0761

Sequence | binding signal [normalized occupancy]
CACGGGGG | 0.101
AACGTCCA | 0.0778
AGAGGCAC | 0.0762
CGCATGCG | 0.133
CTTAACCC | 0.0738
AAGTCATT | 0.0758
ACCGCGCG | 0.0856
GCCCACGA | 0.0823
ATATGCTC | 0.0928
AAGCATAA | 0.0767
CACGTGGC | 0.837
GTAGTCCA | 0.0722
ATTGTAAC | 0.0837
AATTTTTG | 0.0733
GCGTGCCA | 0.09
AAGGTGCG | 0.077
ACTGACGA | 0.0719
CCTTGTCC | 0.0743
AGCATGAT | 0.107
CGTGGTAG | 0.089
CCGCGAGG | 0.0805
CATGCCCC | 0.0965
ATCACATC | 0.0862
CCCACGTC | 0.0804
CACGCTAC | 0.0972
GACATGAC | 0.0811

Sequence | binding signal [normalized occupancy]
AGCTACAA | 0.0722
CATGGTCA | 0.0991
GAGCATAC | 0.0789
AACGCCCG | 0.0749
GTCGCTGA | 0.0755
CCATGTAA | 0.0855
CACTTCGC | 0.0739
CAGAAGAC | 0.0718
ATACGCGC | 0.0771
ACGTGACC | 0.103
GAGTGATA | 0.0802
ACCACGGC | 0.0743
ATGCGCAT | 0.102
AACGCTTA | 0.0733
GGTCTGTA | 0.0752
AACTCACT | 0.0726
AACGCATT | 0.0767
ACACGTCC | 0.08
CTAGTGGC | 0.0765
AACAGGTG | 0.102
ACATGCCG | 0.103
ACCATGAT | 0.084
GAATTACC | 0.072
ATGCATTC | 0.0908
ATTTGAGA | 0.0896
CCGTGGCC | 0.0738

Sequence | binding signal [normalized occupancy]
TCCTAAGA | 0.0773
CAACGTGA | 0.118
CACGTGAA | 0.231
ATGTGAGC | 0.0803
ACCTGTAA | 0.0823
ACGGGGAC | 0.0795
ATTTACGC | 0.0786
ATCGTGGC | 0.086
ACCATGCT | 0.123
ACTGCCCC | 0.0751
ACAGCATG | 0.127
GACAGTAA | 0.0794
ATAGATGC | 0.075
GAATTATA | 0.0789
ATCACGCG | 0.132
AAGCATGT | 0.0997
ATCATGTG | 0.137
ACCACGAT | 0.0936
ATACCACG | 0.0991
ACGCGCGG | 0.0929
CTGACTAA | 0.0729
AGGCACAC | 0.0801
GATGCTGC | 0.078
ACGTGGGC | 0.1
GGCGTGCA | 0.0978
CTTCCCCA | 0.0787

Sequence | binding signal [normalized occupancy]
CAGATGCG | 0.078
AAGTGGAT | 0.0727
TCACTGCA | 0.075
ACGACGAG | 0.0759
ACCACATA | 0.0854
TGCTAGCA | 0.0864
CTACGCAC | 0.0773
CGAAAGCA | 0.0741
GAATGCCC | 0.0765
AAACGCGT | 0.08
ATCCCCCC | 0.0808
ACATATGC | 0.0976
AGCTGAAA | 0.0723
AATGTTCC | 0.0722
ACCCGTCA | 0.0779
ATGCATCG | 0.0835
CATGAGTA | 0.0969
AATCGAAA | 0.0785
AAGTGGTG | 0.0758
CGATATGC | 0.0806
CATGGAGG | 0.0891
CTGTAATA | 0.0777
CACCCATA | 0.0892
CTTGAGTC | 0.0726
GCACGCGC | 0.15
CGTGTGTC | 0.0936

Sequence | binding signal [normalized occupancy]
ACTTGACG | 0.0741
CCGCTAAG | 0.0719
AGCTGTTA | 0.0759
GCACATGA | 0.12
GCGTGGGA | 0.125
ATTAGTAC | 0.0786
AGATGTGG | 0.0868
TATTACAA | 0.0802
ACGTTCGA | 0.0752
CGCGCACA | 0.0822
CAACCCAC | 0.082
CGTACGGC | 0.0778
GCGTGAGA | 0.0965
CATGCGCC | 0.111
CAGATGGG | 0.0837
GACATGGA | 0.0844
CGCGCGCC | 0.0783
GATGAGGC | 0.0786
CGCAACTA | 0.0738
ACCACGAG | 0.115

From paper PMC4242493, “Sequence specificity incompletely defines the genome-wide occupancy of Myc”
